Laboratory results as given in PubChem BioAssay (EPA / NIEHS).
The source made the active and inactive calls. The calls were made as follows: active = hit-call score of the fitted dose curve at least 0.9, where 1 is the maximum; inactive = score below 0.9.

What was measured:
Conditions in all cases: mRNA level, 48 h; actives raise or lower the signal
[1] = read-out: HGF (gene 3082); experiment: LTEA_HepaRG_HGF: Life Technologies and Expression Analysis (LTEA) Assay for Hepatocyte Growth Facto (HGF) using HepaRG (AID 2283505)
Method in brief: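 Differentiated human HepaRG cells in serum-free induction medium were exposed in duplicate for 48 h to eight concentrations (top 100 uM, half-log steps, 0.5% DMSO). HGF mRNA was quantified by qRT-PCR, normalized to ACTB, GAPDH and POLR2A.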

[2] = read-out: Insulin Like Growth Factor 1 (IGF1), IGF1 (gene 3479); experiment: LTEA_HepaRG_IGF1: Life Technologies and Expression Analysis (LTEA) Assay for Insulin Like Growth Factor 1 (IGF1) using HepaRG (AID 2283506)
Method in brief: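 HepaRG, plated 48 h, then switched to serum-free induction media; test chemical 8-pt half-log from 100 uM (0.5% DMSO), duplicate, 48 h. Lysis in RLT, TaqMan qRT-PCR, norm. ACTB/GAPDH/POLR2A. Bidirectional fit vs DMSO.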

[3] = read-out: Intercellular Adhesion Molecule 1 (ICAM1), ICAM1 (gene 3383); experiment: LTEA_HepaRG_ICAM1: Life Technologies and Expression Analysis (LTEA) Assay for Intercellular Adhesion Molecule 1 (ICAM1) using HepaRG (AID 2283507)
Method in brief: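 Differentiated HepaRG cells in serum-free induction medium were exposed in duplicate for 48 h to eight half-log concentrations up to 100 uM in 0.5% DMSO. Transcript levels were measured by qRT-PCR normalized to ACTB, GAPDH and POLR2A; bidirectional fits relative to DMSO.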

[4] = read-out: Insulin-like growth factor-binding protein 1 (IGFBP1), IGFBP1 (gene 3484); experiment: LTEA_HepaRG_IGFBP1: Life Technologies and Expression Analysis (LTEA) Assay for Insulin-like growth factor-binding protein 1 (IGFBP1) using HepaRG (AID 2283508)
Method in brief: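 Differentiated human HepaRG cells in serum-free induction medium were exposed in duplicate for 48 h to eight concentrations, top 100 uM with half-log dilutions, in 0.5% DMSO. Transcript levels came from qRT-PCR normalised to ACTB, GAPDH and POLR2A, fitted bidirectionally against DMSO.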

[5] = read-out: Interleukin 6 Receptor (IL6R), IL6R (gene 3570); experiment: LTEA_HepaRG_IL6R: Life Technologies and Expression Analysis (LTEA) Assay for Interleukin 6 Receptor (IL6R) using HepaRG (AID 2283510)
Method in brief: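 Readout is IL6R transcript level by TaqMan qRT-PCR, normalized to three housekeeping genes and fitted bidirectionally against 0.5% DMSO controls. Human HepaRG cells received chemicals for 48 h in serum-free induction medium, highest concentration 100 uM.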

[6] = read-out: Potassium channel subfamily K member 1 (KCNK1), KCNK1 (gene 3775); experiment: LTEA_HepaRG_KCNK1: Life Technologies and Expression Analysis (LTEA) Assay for Potassium channel subfamily K member 1 (KCNK1) using HepaRG (AID 2283511)
Method in brief: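 Gain or loss of KCNK1 mRNA is the read-out, quantified by qRT-PCR against three housekeeping genes after 48 h chemical treatment of human HepaRG liver cells. Concentrations ran from 100 uM downward in half-log steps, vehicle 0.5% DMSO.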

[7] = read-out: Keratin 19 (KRT19), KRT19 (gene 3880); experiment: LTEA_HepaRG_KRT19: Life Technologies and Expression Analysis (LTEA) Assay for Keratin 19 (KRT19) using HepaRG (AID 2283512)
Method in brief: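 Differentiated human HepaRG cells, plated 48 h, were exposed in duplicate for 48 h in serum-free induction medium to eight half-log concentrations up to 100 uM in 0.5% DMSO. KRT19 mRNA was quantified by qRT-PCR, normalized to ACTB, GAPDH and POLR2A, and fitted bidirectionally versus DMSO.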

[8] = read-out: JUN Transcription Factor, JUN (gene 3725); experiment: LTEA_HepaRG_JUN: Life Technologies and Expression Analysis (LTEA) Assay for JUN Transcription Factor using HepaRG (AID 2283513)
Method in brief: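 Cells plated 48 h, medium switched to serum-free induction medium, then dosed 48 h (100 uM top, half-log dilutions, 0.5% DMSO). RNA isolated; JUN measured by qRT-PCR against three housekeeping genes; gain or loss fitted relative to DMSO.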

[9] = read-out: Lipase C (LIPC), LIPC (gene 3990); experiment: LTEA_HepaRG_LIPC: Life Technologies and Expression Analysis (LTEA) Assay for Lipase C (LIPC) using HepaRG (AID 2283514)
Method in brief: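 Read-out is LIPC transcript level by TaqMan qRT-PCR, normalized to three housekeeping genes, after 48 h chemical treatment of human HepaRG liver cells. Curves span eight concentrations topping at 100 uM; activity in either direction scored relative to 0.5% DMSO.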

[10] = read-out: Interleukin 6 (IL6), IL6 (gene 3569); experiment: LTEA_HepaRG_IL6: Life Technologies and Expression Analysis (LTEA) Assay for Interleukin 6 (IL6) using HepaRG (AID 2283509)
Method in brief: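 HepaRG, ~100,000 cells/well, 48 h pre-culture; serum-free induction medium; cmpd 8-pt half-log from 100 uM, 0.5% DMSO, duplicate, 48 h. Lysis in RLT, TaqMan qRT-PCR; gain or loss vs DMSO.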

SMILES	outcome [1]	outcome [2]	outcome [3]	outcome [4]	outcome [5]	outcome [6]	outcome [7]	outcome [8]	outcome [9]	outcome [10]	AC50 [1]	AC50 [9]
CCOCCOC(C)=O	inactive	inactive	inactive	inactive	inactive	inactive	inactive	inactive	inactive	–	–	–
c1ccc(-c2ccccc2)cc1	inactive	inactive	inactive	inactive	inactive	inactive	–	inactive	inactive	inactive	–	–
c1cc2ccc3cccc4ccc(c1)c2c34	inactive	inactive	inactive	inactive	inactive	inactive	–	inactive	inactive	inactive	–	–
CC(C)(c1ccccc1)c1ccc(O)cc1	–	inactive	inactive	inactive	inactive	inactive	–	inactive	–	inactive	83.2 µM (active)	83.6 µM (active)
O=S(=O)(O)C(F)(F)C(F)(F)C(F)(F)C(F)(F)C(F)(F)C(F)(F)F	inactive	inactive	inactive	inactive	inactive	inactive	–	inactive	inactive	inactive	–	–
COS(=O)(=O)OC	inactive	inactive	inactive	inactive	inactive	inactive	inactive	inactive	inactive	inactive	–	–
CC1=C2C[C@H]3[C@@H](CC=C4C[C@@H](O)CC[C@@]43C)[C@@H]2CC[C@]12O[C@@H]1C[C@H](C)CN[C@H]1[C@H]2C	inactive	inactive	inactive	inactive	inactive	inactive	inactive	inactive	inactive	–	–	–
CCSC(=O)N(CC)C1CCCCC1	inactive	inactive	inactive	inactive	inactive	inactive	–	inactive	inactive	inactive	–	–
O=C(NC(=O)c1cc(F)c(F)cc1Cl)Nc1cc(F)ccc1N1CCC(C(=O)O)CC1	inactive	inactive	inactive	inactive	inactive	inactive	–	inactive	inactive	inactive	–	–
Cc1ccccc1CO[C@@H]1C[C@@]2(C(C)C)CC[C@]1(C)O2	inactive	inactive	inactive	inactive	inactive	inactive	–	inactive	inactive	inactive	–	–
Nn1cnnc1	inactive	inactive	inactive	inactive	inactive	inactive	inactive	inactive	inactive	–	–	–
Cc1cc(-c2ccc(N)c(C)c2)ccc1N	inactive	inactive	inactive	inactive	inactive	inactive	–	inactive	inactive	inactive	–	–
O=NN(c1ccccc1)c1ccccc1	inactive	inactive	inactive	inactive	inactive	inactive	inactive	inactive	inactive	inactive	–	–
CCOC(=O)C(O)(c1ccc(Cl)cc1)c1ccc(Cl)cc1	inactive	inactive	inactive	inactive	inactive	inactive	inactive	inactive	inactive	–	–	–
CC(C)C(=O)OCC(C)(C)C(OC(=O)C(C)C)C(C)C (configuration not stated)	inactive	inactive	inactive	inactive	inactive	inactive	inactive	inactive	inactive	–	–	–
